In PubChem BioAssay:
Activity calls are given as the source filed them.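 How the source made its calls, unless noted: active means hit in primary screen, with calcium signal over 5 SD above buffer well mean in both duplicates; inactive means the rest.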

Tested on: TRPC4 (mouse), co-expressed with 5HT1a in HEK293
Assay: enhancement of serotonin-evoked TRPC4 response – cell-based, second counter screen, HEK293 TRPC4/5HT1a, Fluo-4, counter-screen for TRPC4 potentiator project, confirmation (AID 434979;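 active means signal rise over 3 SD above mean of control wells given weak agonist, in both repeats and first screen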)
Conditions: Fluo-4 calcium flux, at 10 µM, serotonin added at its EC20 dose; active compounds read high

Compound	outcome	potentiation
CCCc1nc2oc3c(NCCCN(C)C)ncnc3c2c2c1CCCC2	inactive	
O=C(/C=C/c1ccc(Cl)cc1)N(Cc1ccccc1)C1CCS(=O)(=O)C1 (stereo not drawn)		15.5% (active)
COc1ccc(NS(=O)(=O)c2ccc3ccccc3c2)c2ncccc12	inactive	
CN(C)S(=O)(=O)N1CCC(CCCC2CCN(S(=O)(=O)N(C)C)CC2)CC1		8.71% (active)
COc1cc(C2(c3ccc(O)c(OC)c3)C(=O)Nc3c(C)cc(Br)cc32)ccc1O		71.7% (active)
COC(=O)C(CC(=O)Nc1cc(C)ccc1C)Nc1ccccc1OC (stereo not drawn)	inactive	
CC(C)CCc1noc(CN2CCN(c3ccc(Cl)cn3)CC2)n1	inactive	
Cc1cc(OCCN2CCCC2)ccc1[N+](=O)[O-]		13.9% (active)
CSc1ccc(S(=O)(=O)NCC(=O)OCC(=O)N(C)Cc2ccccc2)cc1[N+](=O)[O-]	inactive	
O=C(COC(=O)c1ccccc1C(=O)N1CCN(c2ccccc2)CC1)Nc1ccc(F)cc1		50.1% (active)
CCCCCCCCCC[n+]1cccc2c3ccccc3ccc21	inactive	
Cc1nn(-c2cc(C(F)(F)F)ccc2Cl)c2nc(C(Cl)(Cl)Cl)[nH]c(=O)c12	inactive	
Cc1cc2oc(C(=O)N(Cc3cccs3)C3CCS(=O)(=O)C3)cc(=O)c2cc1Cl (stereo not drawn)		66.3% (active)
CN(C)CCCN(C(=O)CCc1ccccc1)c1nc2ccc(F)cc2s1	inactive	
Cc1ccc(C(=O)O)cc1N=Cc1cc(Br)cc(Br)c1O	inactive	
N=c1c2c3c(sc2ncn1Cc1ccccc1)CCCC3	inactive	
Cn1c2ccccc2c(=O)c2c(=O)n(-c3ccccc3)c(-c3ccc(C(C)(C)C)cc3)nc21	inactive	
CCCNc1nc2ccccc2n2c(C)nnc12	inactive	
CC(C)NS(=O)(=O)c1ccc(NC(=O)C(C)Oc2ccc(C(=O)c3ccccc3)cc2)cc1 (stereo not drawn)		30.1% (active)
O=C1C=CC(=O)N1CCNc1ncc(C(F)(F)F)cc1Cl	inactive	

Compound	outcome	potentiation
CCN1CCN(c2ccc(S(=O)(=O)N3CCCCC3)cc2NC(=O)c2cccc(F)c2)CC1		18.4% (active)
CCn1c2ccc(F)cc2c2nnc(NN)nc21	inactive	
CCCN1Cc2cccc(C(=O)N3CCN(c4cc(Cl)ccc4C)CC3)c2C1=O		49.8% (active)
Cc1ccc2c(c1)C1CN(C)CCC1N2C(=S)NC(=O)c1ccc(Br)cc1 (stereo not drawn)		23.8% (active)
CCCCN(CC)CCCNC(=O)c1cc2cc3ccc(C)cc3nc2o1		21.8% (active)
COc1cc(NC(=O)CSc2ncnc3sc4c(c23)CCC(C)C4)c(C(=O)O)cc1OC (stereo not drawn)	inactive	
CN(CCCNC(=O)CCCOc1cc(=O)n(C)c2ccccc12)Cc1ccccc1		20.2% (active)
O=S(=O)(NCC1NCCc2ccccc21)c1ccccc1 (stereo not drawn)	inactive	
Cc1cc(C)c2c(=O)n(CC(=O)Nc3cccc(Cl)c3C)sc2n1		9.63% (active)
O=C(Nc1ccnn1C1CCN(Cc2cc3ccccc3[nH]2)CC1)C1CCOC1 (stereo not drawn)	inactive	
CC(Oc1ccc(Cl)cc1Cl)C(=O)N(C)c1ccccc1 (stereo not drawn)	inactive	
O=C(C1=C[C@H](c2ccc(C(F)(F)F)cc2)C[C@H](OCCCCO)O1)N1CCOCC1	inactive	
O=C(O)CCCN1C(=O)/C(=C\c2ccc(-c3nc4ccccc4s3)o2)SC1=S		22.6% (active)
O=c1c2ccccc2nc(COc2ccccc2)n1/N=C/c1cc([N+](=O)[O-])ccc1O		10.5% (active)
O=C(CCN1CCN(Cc2ccccc2)CC1)Nc1cccc(Br)c1	inactive	
O=C(NC1CCCC1)c1cc2ccccc2o1		19.7% (active)
Cc1cc(/C=N/NC(=O)c2cccc([N+](=O)[O-])c2)c(C)n1-c1ccc(Cl)cc1Cl	inactive	
CCN(CC)c1ncnc2sc3c(c12)CCC3	inactive	
CC(=O)c1nn(-c2cccc(Br)c2)cc1C(=O)c1cccc2ccccc12	inactive	

Tested on: not listed separately
Assay: nonspecific calcium rise without TRPC4 – cell-based, HEK293 mu-opioid receptor line, counter-screen for TRPC4 activator project, confirmation (AID 449723);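 further: counter screen cells carry the mu-opioid receptor alone and lack TRPC4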
Conditions: HEK293 mu-opioid cells, Fluo-4 calcium fluorescence, at 10 µM; active compounds read high

Compound	outcome
CCCc1nc2oc3c(NCCCN(C)C)ncnc3c2c2c1CCCC2	inactive
O=C(/C=C/c1ccc(Cl)cc1)N(Cc1ccccc1)C1CCS(=O)(=O)C1 (stereo not drawn)	inactive
COc1ccc(NS(=O)(=O)c2ccc3ccccc3c2)c2ncccc12	inactive
CN(C)S(=O)(=O)N1CCC(CCCC2CCN(S(=O)(=O)N(C)C)CC2)CC1	inactive
COc1cc(C2(c3ccc(O)c(OC)c3)C(=O)Nc3c(C)cc(Br)cc32)ccc1O	inactive
COC(=O)C(CC(=O)Nc1cc(C)ccc1C)Nc1ccccc1OC (stereo not drawn)	inactive
CC(C)CCc1noc(CN2CCN(c3ccc(Cl)cn3)CC2)n1	inactive
Cc1cc(OCCN2CCCC2)ccc1[N+](=O)[O-]	inactive
CSc1ccc(S(=O)(=O)NCC(=O)OCC(=O)N(C)Cc2ccccc2)cc1[N+](=O)[O-]	inactive
O=C(COC(=O)c1ccccc1C(=O)N1CCN(c2ccccc2)CC1)Nc1ccc(F)cc1	inactive
CCCCCCCCCC[n+]1cccc2c3ccccc3ccc21	inactive
Cc1nn(-c2cc(C(F)(F)F)ccc2Cl)c2nc(C(Cl)(Cl)Cl)[nH]c(=O)c12	inactive
Cc1cc2oc(C(=O)N(Cc3cccs3)C3CCS(=O)(=O)C3)cc(=O)c2cc1Cl (stereo not drawn)	inactive
CN(C)CCCN(C(=O)CCc1ccccc1)c1nc2ccc(F)cc2s1	inactive
Cc1ccc(C(=O)O)cc1N=Cc1cc(Br)cc(Br)c1O	inactive
N=c1c2c3c(sc2ncn1Cc1ccccc1)CCCC3	inactive
Cn1c2ccccc2c(=O)c2c(=O)n(-c3ccccc3)c(-c3ccc(C(C)(C)C)cc3)nc21	inactive
CCCNc1nc2ccccc2n2c(C)nnc12	inactive
CC(C)NS(=O)(=O)c1ccc(NC(=O)C(C)Oc2ccc(C(=O)c3ccccc3)cc2)cc1 (stereo not drawn)	inactive
O=C1C=CC(=O)N1CCNc1ncc(C(F)(F)F)cc1Cl	inactive

Compound	outcome
CCN1CCN(c2ccc(S(=O)(=O)N3CCCCC3)cc2NC(=O)c2cccc(F)c2)CC1	inactive
CCn1c2ccc(F)cc2c2nnc(NN)nc21	inactive
CCCN1Cc2cccc(C(=O)N3CCN(c4cc(Cl)ccc4C)CC3)c2C1=O	inactive
Cc1ccc2c(c1)C1CN(C)CCC1N2C(=S)NC(=O)c1ccc(Br)cc1 (stereo not drawn)	inactive
CCCCN(CC)CCCNC(=O)c1cc2cc3ccc(C)cc3nc2o1	inactive
COc1cc(NC(=O)CSc2ncnc3sc4c(c23)CCC(C)C4)c(C(=O)O)cc1OC (stereo not drawn)	inactive
CN(CCCNC(=O)CCCOc1cc(=O)n(C)c2ccccc12)Cc1ccccc1	inactive
O=S(=O)(NCC1NCCc2ccccc21)c1ccccc1 (stereo not drawn)	inactive
Cc1cc(C)c2c(=O)n(CC(=O)Nc3cccc(Cl)c3C)sc2n1	inactive
O=C(Nc1ccnn1C1CCN(Cc2cc3ccccc3[nH]2)CC1)C1CCOC1 (stereo not drawn)	inactive
CC(Oc1ccc(Cl)cc1Cl)C(=O)N(C)c1ccccc1 (stereo not drawn)	inactive
O=C(C1=C[C@H](c2ccc(C(F)(F)F)cc2)C[C@H](OCCCCO)O1)N1CCOCC1	inactive
O=C(O)CCCN1C(=O)/C(=C\c2ccc(-c3nc4ccccc4s3)o2)SC1=S	inactive
O=c1c2ccccc2nc(COc2ccccc2)n1/N=C/c1cc([N+](=O)[O-])ccc1O	inactive
O=C(CCN1CCN(Cc2ccccc2)CC1)Nc1cccc(Br)c1	inactive
O=C(NC1CCCC1)c1cc2ccccc2o1	inactive
Cc1cc(/C=N/NC(=O)c2cccc([N+](=O)[O-])c2)c(C)n1-c1ccc(Cl)cc1Cl	inactive
CCN(CC)c1ncnc2sc3c(c12)CCC3	inactive
CC(=O)c1nn(-c2cccc(Br)c2)cc1C(=O)c1cccc2ccccc12	inactive
